Most compounds without a hit are left out; they make up all but 2% or so of the library.
Kir21 inh – Kir2.1 (mouse) channel inhibition | P35561 | HEK293-Kir2.1, FluxOR thallium flux fluorescence; active compounds read low | B-score at 10 µM | 0.85% of 310,000 active;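 active = fluorescence ratio B-score at or below minus 3 SD of library scores, with starting-brightness B-score within 2 SD, cut at about -4.2 in these data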;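 note: channel flux triggered by added potassium and thallium sulfate stimulus; B-score of peak minus minimum fluorescence over baseline after thallium stimulus; more negative B-score means stronger Kir2.1 block with less thallium influx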
CHT inh – human CHT choline transport inhibition; Q9GZV3; CHT-expressing cells, membrane potential dye, choline response; active compounds read low; B-score at 10 µM; 0.86% of 310,000 active;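 active = B-score over 3 SD under the library average, and starting fluorescence ratio not unusually high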;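 note: choline stimulus applied at its EC90 after an EC20 pre-addition; B-score computed on integrated fluorescence ratio after choline addition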
Target sequence (Q9GZV3 whole entry, looked up): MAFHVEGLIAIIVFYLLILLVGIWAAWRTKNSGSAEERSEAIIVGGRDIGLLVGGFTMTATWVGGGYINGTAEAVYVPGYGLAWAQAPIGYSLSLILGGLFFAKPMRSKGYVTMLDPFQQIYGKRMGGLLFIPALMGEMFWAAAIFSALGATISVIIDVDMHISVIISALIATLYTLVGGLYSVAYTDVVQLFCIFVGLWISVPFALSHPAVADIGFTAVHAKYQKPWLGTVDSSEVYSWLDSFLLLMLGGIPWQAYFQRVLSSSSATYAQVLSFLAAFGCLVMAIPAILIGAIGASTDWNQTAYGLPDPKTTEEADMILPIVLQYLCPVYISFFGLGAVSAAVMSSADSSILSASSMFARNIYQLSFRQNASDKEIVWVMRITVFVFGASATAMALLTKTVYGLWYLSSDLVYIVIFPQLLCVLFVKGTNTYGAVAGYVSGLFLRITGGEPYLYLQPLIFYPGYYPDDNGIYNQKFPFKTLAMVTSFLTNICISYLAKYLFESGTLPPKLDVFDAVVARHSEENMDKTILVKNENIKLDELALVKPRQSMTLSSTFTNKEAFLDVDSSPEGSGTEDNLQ
CHT allo act – allosteric activators of human choline transporter CHT; Q9GZV3; CHT-expressing cells, membrane potential dye, choline EC20; active compounds read high; LV-AA mutant CHT in HEK293 cells; B-score at 10 µM; 0.49% of 310,000 active; AID 488977;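 active = initial fluorescence not abnormally high and integrated response B-score, plate-corrected, over 3 SD above library mean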
H9c2 TAG inh – triacylglycerol accumulation inhibition | H9c2 cells, Nile Red lipid (TAG) fluorescence; cells loaded with 200 µM oleic acid | inhibition, % at 12.5 µM | 0.66% of 230,000 active;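 active = pattern-corrected inhibition of lipid staining of at least 50% with the nuclear-stain viability signal not falling by more than 50%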;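 note: 0% = DMSO wells and 100% = triacsin C control wells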
TAG conf – triacylglycerol accumulation inhibition, confirmation. H9c2 lipid accumulation, Nile Red fluorescence; cells loaded with 200 µM oleic acid. 71% of 990 active. AID 651629. shares compounds with H9c2 TAG inh. inhibition, % at 12.5 µM;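 active = mean inhibition across replicates of 40% or more; inactive = mean inhibition below 40%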;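 note: plate controls were DMSO only wells for no effect and Triacsin C treated wells for full effect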
* marks the source's active call; other numbers are inactive results; i = inactive; · = no result given; ! = not confirmed by another sample.

SMILES	Kir21 inh	CHT inh	CHT allo act	H9c2 TAG inh	TAG conf
Cc1ccc(-c2csc3ncnc(N4CCN(Cc5ccccc5)CC4)c23)cc1	-0.13	i	i	·	·
O=C(Oc1ccccc1)c1ccccc1	·	·	·	-6.5	·
O=C(Nc1ccc(Cl)cc1)c1csc([C@@H]2C[C@H](O)[C@@H](CO)O2)n1	·	·	·	54.2*	-0.5
Cc1cccc2cc(C#N)c(SCC(=O)NNC(=O)Cc3ccccc3)nc12	0.03	i	i	70.7*	97.8*
COc1ccccc1NC(=O)C1CCCN(C(=O)NCc2ccccc2)C1 (configuration not stated)	-0.44	i	i	·	·
CC(=O)NCCc1nc2ccccc2n1CCOc1cccc(C)c1	-0.48	i	i	-10.9	·
COc1ccc(-n2nc(C(=O)Nc3ccc4c(c3)OCO4)c3c4ccccc4n(C)c3c2=O)cc1	1.1	i	i	66.3*	43.6*
O=C(C[C@H]1C[C@H](C(=O)N2CCOCC2)[C@@]2(CCC3CCCC3)c3[nH]c4cc(-c5ccco5)ccc4c3CCN2C1=O)NCC12CC3CC(CC(C3)C1)C2	·	·	·	61.6*	76.6*
c1ccc(-c2csc(NNC3=NCCCCC3)n2)cc1	-0.01	i	i	84.7*	107.6*
Cc1cccc(Oc2nc(-c3ccccn3)nc3ccccc23)c1	-0.1	i	i	65.7*	45.7*
O=C(Nc1sc2c(c1-c1nc3ccccc3[nH]1)CCCC2)C1CCCC1	0.64	i	i	57.6*	60.0*
COc1cc(/C=C(/C#N)C(=O)Nc2cc(C(F)(F)F)ccc2Cl)ccc1OCC(=O)Nc1cccc(C(F)(F)F)c1	·	·	·	6.8	·
CC(=O)c1c(C)[nH]c(C(=O)OCC(=O)N(Cc2ccccc2)C(C)(C)C)c1C	·	·	·	2.8	·
CC(C)c1ccccc1OCCCN1CCCC1	-0.9	i	i	·	·
Brc1ccc(C2=Nn3c(nnc3-c3n[nH]c4c3CCC4)SC2)cc1	-0.09	i	i	81.2*	84.6*
Cc1ccc(C(=O)Nc2cccc(C(F)(F)F)c2)cc1NC(=O)c1nccn1C	-0.38	i	i	96.4*!	9.3
CN(CC(=O)Nc1ccccc1Cl)C(=O)c1ccc(-c2cccc(C(F)(F)F)c2)o1	-0.26	i	i	8.8	·
CC1CCN(C(=O)c2ccc(SCc3ccccc3F)c([N+](=O)[O-])c2)CC1	-0.64	i	i	·	·
O=C(Nc1ccccc1)c1nc[nH]c1C(=O)NCCCCCCNC(=O)c1[nH]cnc1C(=O)Nc1ccccc1	·	·	·	65.2*	72.8*
Cc1cc(C(=O)N2CCCC(C)(C(=O)NS(=O)(=O)C3CC3)C2)n(C(C)(C)C)n1 (configuration not stated)	·	·	·	4.2	·
S=C(N/N=C/c1cccs1)NC1CC2CCC1C2 (configuration not stated)	-1.83	i	i	54.0*	56.2*
O=C(Cn1ccc2cc(S(=O)(=O)N3CCCCC3)ccc21)NCc1ccccc1F	-0.91	i	i	·	·
CCN(CC)CCn1c(SCC(=O)Nc2cccc(OC)c2)nc2c(sc3ccccc32)c1=O	-0.02	i	i	51.6*	53.6*
CCN1C(=O)[C@H]2[C@@H](c3ccc(-c4cccc(Cl)c4)cc3)N[C@@](Cc3ccccc3)(C(=O)OC)[C@H]2C1=O	-0.98	i	i	51.5*	60.3*
